# PubChem BioAssay AID1159580 (chemical genetic matrix, 2015)
# Several values for one entry are separate records, joined by “and”; a condition that tells them apart may be missing. Equal values may be shown once. Out of some 5,500 compounds screened, about 2,000 (36%) were called active. Inconclusive results (about 18%) are left out. The list shows a part of the results. Unmarked numbers belong to inactive results. Rule as the data show it: active = normalized growth mostly below about 0.91 (no sharp cut-off); inconclusive = no clear call, values can overlap the other calls; inactive = mostly above about 0.92.
# Assay: chemical genetic growth profiling, strain panel (AID 1159580);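 also: tested at 20 µM; growth read once vehicle control cultures reached saturation at 30 °C; 1 = growth at the plate median or of vehicle wells; lower values mean less growth of the strain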
# Conditions: S. cerevisiae deletion strains, growth OD
smiles,measurement,setting,value
O=C(O[C@@H]1Cc2c(O)cc(O)cc2O[C@@H]1c1ccc(O)c(O)c1)c1cc(O)c(O)c(O)c1,normalized growth,"locus YAL021C, strain ccr4, stronger effect = lower value",0.925
same,normalized growth,"locus YAL026C, strain drs2, stronger effect = lower value",0.923
same,normalized growth,"locus YAL030W, strain snc1, stronger effect = lower value",1.01
same,normalized growth,"locus YBL061C, strain skt5, stronger effect = lower value",0.955
same,normalized growth,"locus YBR009C, strain hhf1, stronger effect = lower value",0.973
same,normalized growth,"locus YBR021W, strain FUR4, stronger effect = lower value",0.999
same,normalized growth,"locus YBR023C, strain chs3, stronger effect = lower value",0.86 (active)
same,normalized growth,"locus YBR171W, strain sec66, stronger effect = lower value",1.04
same,normalized growth,"locus YBR229C, strain ROT2, stronger effect = lower value",0.987
same,normalized growth,"locus YBR231C, strain swc5, stronger effect = lower value",0.817 (active)
same,normalized growth,"locus YBR279W, strain paf1, stronger effect = lower value",0.986
same,normalized growth,"locus YCL011C, strain gbp2, stronger effect = lower value",0.961
same,normalized growth,"locus YCL016C, strain dcc1, stronger effect = lower value",0.966
same,normalized growth,"locus YCL029C, strain bik1, stronger effect = lower value",0.975
same,normalized growth,"locus YCL061C, strain MRC1, stronger effect = lower value",0.986
same,normalized growth,"locus YCL069W, strain vba3, stronger effect = lower value",1
same,normalized growth,"locus YCR088W, strain abp1, stronger effect = lower value",1.03
same,normalized growth,"locus YDL005C, strain med2, stronger effect = lower value",1.04
same,normalized growth,"locus YDL035C, strain GPR1, stronger effect = lower value",0.853 (active)
same,normalized growth,"locus YDL040C, strain nat1, stronger effect = lower value",1.03
same,normalized growth,"locus YDL074C, strain BRE1, stronger effect = lower value",0.854
same,normalized growth,"locus YDL101C, strain DUN1, stronger effect = lower value",0.939
same,normalized growth,"locus YDL185W, strain tfp1, stronger effect = lower value",1.01
same,normalized growth,"locus YDL192W, strain arf1, stronger effect = lower value",0.993
same,normalized growth,"locus YDR001C, strain nth1, stronger effect = lower value",1.02
same,normalized growth,"locus YDR069C, strain doa4, stronger effect = lower value",0.833 (active)
same,normalized growth,"locus YDR101C, strain arx1, stronger effect = lower value",1.01
same,normalized growth,"locus YDR137W, strain rgp1, stronger effect = lower value",0.975
same,normalized growth,"locus YDR150W, strain NUM1, stronger effect = lower value",0.961
same,normalized growth,"locus YDR159W, strain sac3, stronger effect = lower value",1.12
same,normalized growth,"locus YDR162C, strain NBP2, stronger effect = lower value",0.771 (active)
same,normalized growth,"locus YDR195W, strain ref2",1.1
same,normalized growth,"locus YDR297W, strain sur2, stronger effect = lower value",0.966
same,normalized growth,"locus YDR318W, strain mcm21, stronger effect = lower value",1.02
same,normalized growth,"locus YDR334W, strain swr1, stronger effect = lower value",0.935
same,normalized growth,"locus YDR335W, strain msn5, stronger effect = lower value",0.981
same,normalized growth,"locus YDR388W, stronger effect = lower value",1.01
same,normalized growth,"locus YDR392W, strain spt3, stronger effect = lower value",1.01
same,normalized growth,"locus YDR502C, strain sam2, stronger effect = lower value",1.02
same,normalized growth,"locus YEL003W, strain gim4, stronger effect = lower value",0.981
same,normalized growth,"locus YEL037C, strain rad23, stronger effect = lower value",0.984
same,normalized growth,"locus YEL061C, strain CIN8 (second series), stronger effect = lower value",1.03
same,normalized growth,"locus YEL061C, strain CIN8, stronger effect = lower value",0.947
same,normalized growth,"locus YER015W, strain faa2, stronger effect = lower value",0.808 (active)
same,normalized growth,"locus YER016W, strain bim1, stronger effect = lower value",1.03
same,normalized growth,"locus YER110C, stronger effect = lower value",1.03
same,normalized growth,"locus YER111C, strain swi4, stronger effect = lower value",0.986
same,normalized growth,"locus YER155C, strain BEM2 (second series), stronger effect = lower value",1.01
same,normalized growth,"locus YER155C, strain BEM2, stronger effect = lower value",1.04
same,normalized growth,"locus YER167W, strain BCK2, stronger effect = lower value",0.995
same,normalized growth,"locus YFR010W, strain ubp6, stronger effect = lower value",0.961
same,normalized growth,"locus YGL078C, strain dbp3, stronger effect = lower value",1.03
same,normalized growth,"locus YGL086W, strain mad1, stronger effect = lower value",0.954
same,normalized growth,"locus YGL167C, strain pmr1, stronger effect = lower value",1.02
same,normalized growth,"locus YGL173C, strain kem1, stronger effect = lower value",0.848 (active)
same,normalized growth,"locus YGL227W, strain vid30, stronger effect = lower value",1.05
same,normalized growth,"locus YGL240W, strain doc1, stronger effect = lower value",1.04
same,normalized growth,"locus YGL248W, strain PDE1, stronger effect = lower value",0.941
same,normalized growth,"locus YGL253W, strain hxk2, stronger effect = lower value",0.979
same,normalized growth,"locus YGR135W, strain pre9, stronger effect = lower value",1.02
same,normalized growth,"locus YGR252W, strain gcn5, stronger effect = lower value",1.01
same,normalized growth,"locus YHR013C, strain ard1, stronger effect = lower value",0.852
same,normalized growth,"locus YHR027C, strain rpn1, stronger effect = lower value",0.699 (active)
same,normalized growth,"locus YHR030C, strain SLT2, stronger effect = lower value",0.965 and 0.994
same,normalized growth,"locus YHR079C, strain IRE1 (second series), stronger effect = lower value",1.02
same,normalized growth,"locus YHR079C, strain IRE1, stronger effect = lower value",0.996
same,normalized growth,"locus YHR094C, strain hxt1, stronger effect = lower value",1.03
same,normalized growth,"locus YHR129C, strain ARP1, stronger effect = lower value",0.931
same,normalized growth,"locus YHR142W, strain chs7, stronger effect = lower value",0.851 (active)
same,normalized growth,"locus YHR200W, strain rpn10, stronger effect = lower value",1
same,normalized growth,"locus YIL066C, strain RNR3, stronger effect = lower value",0.793 (active)
same,normalized growth,"locus YIL073C, strain SPO22, stronger effect = lower value",0.665 (active)
same,normalized growth,"locus YIL125W, strain kgd1, stronger effect = lower value",1
same,normalized growth,"locus YIR030C, strain dcg1, stronger effect = lower value",1.04
same,normalized growth,"locus YJL092W, strain hpr5, stronger effect = lower value",1.04
same,normalized growth,"locus YJL095W, strain BCK1 (second series), stronger effect = lower value",0.997
same,normalized growth,"locus YJL095W, strain BCK1, stronger effect = lower value",0.898 and 0.984
same,normalized growth,"locus YJL115W, strain asf1, stronger effect = lower value",1.03
same,normalized growth,"locus YJL129C, strain trk1, stronger effect = lower value",1.06
same,normalized growth,"locus YJL134W, strain LCB3, stronger effect = lower value",0.98
same,normalized growth,"locus YJL154C, strain vps35, stronger effect = lower value",1.03
same,normalized growth,"locus YJL164C, strain tpk1, stronger effect = lower value",0.966
same,normalized growth,"locus YJL166W, strain qcr8, stronger effect = lower value",0.922
same,normalized growth,"locus YJL168C, strain set2, stronger effect = lower value",1.03
same,normalized growth,"locus YJL187C, strain SWE1 (second series), stronger effect = lower value",0.854 (active)
same,normalized growth,"locus YJL187C, strain SWE1, stronger effect = lower value",0.988
